# Test results as given in PubChem BioAssay (NCI).
# This is part of a sample that, as a whole, favours compounds with a hit. Of some 79,000 tested, about 15% had one in any assay. A number with no mark means an inactive call. Active and inactive are the calls of the source. Rule as the data show it: active = growth inhibition above about 70%; inactive = the rest.
# Tests used:
# [1] = NCI Yeast Anticancer Drug Screen. Data for the rad50 strain (AID 155);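 also: 0% = growth of vehicle-only cultures of the same strain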; conditions: S. cerevisiae rad50 strain growth inhibition; at 50.0 µM; stronger effect = higher value
# Procedure, shortened: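 A DNA repair-deficient yeast mutant serves as the test organism; compound-induced growth inhibition is calculated against vehicle-treated cells.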
# [2] = NCI Yeast Anticancer Drug Screen. Data for the mec2-1 strain (AID 157); conditions: S. cerevisiae mec2-1 strain, at 50.0 µM, stronger effect = higher value
# Procedure, shortened: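 Growth inhibition is read against vehicle-treated controls after compound exposure of the mec2-1 yeast strain, which is defective in DNA damage repair or cell cycle control.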
# [3] = NCI Yeast Anticancer Drug Screen. Data for the sgs1 mgt1 strain (AID 161);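 also: 0% = growth of cultures given vehicle only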; conditions: S. cerevisiae sgs1 mgt1 strain, at 50.0 µM, stronger effect = higher value
# Procedure, shortened: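 Growth of a repair-deficient yeast mutant was monitored after compound treatment and expressed as inhibition relative to vehicle-treated cultures.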
# [4] = NCI Yeast Anticancer Drug Screen. Data for the cln2 rad14 strain (AID 165);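 also: 0% = growth equal to vehicle treated cultures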; conditions: S. cerevisiae cln2 rad14 strain, at 50.0 µM, stronger effect = higher value
# Procedure, shortened: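 Growth inhibition, relative to vehicle-treated controls, is the read-out. The test organism is a yeast strain with defined genetic alterations, cln2 rad14.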
# [5] = NCI Yeast Anticancer Drug Screen. Data for the bub3 strain (AID 167); conditions: S. cerevisiae bub3 mutant strain, at 50.0 µM, stronger effect = higher value
# Procedure, shortened: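 Inhibition values come from growth of compound-treated mutant yeast normalised to vehicle-treated controls.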
# [6] = NCI Yeast Anticancer Drug Screen. Data for the mlh1 rad18 strain (AID 175); conditions: S. cerevisiae mlh1 rad18 strain growth inhibition; at 50.0 µM; stronger effect = higher value
# Procedure, shortened: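 Cells of a genetically altered yeast strain, deficient in DNA damage repair, were treated with compound. Their growth was then compared with that of vehicle-treated cultures to give inhibition.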
Compound,growth inhibition [1],growth inhibition [2],growth inhibition [3],growth inhibition [4],growth inhibition [5],growth inhibition [6]
COc1ccc(C#N)c(-c2ccccc2)c1,-11.2%,-13.2%,17.5%,3.05%,-6.25%,-12.3%
CCCCC(O)CNc1ccccc1 (configuration not stated),-7.4%,14.7%,5.7%,-5.75%,9.65%,3.75%
COc1cc(C)c([N+](=O)[O-])cc1[N+](=O)[O-],4.15%,8.2%,9.65%,-2.35%,-10.1%,1%
CCCc1[nH]n(-c2cccc([N+](=O)[O-])c2)c(=O)c1N=Nc1ccc(Cl)cc1,40.9%,24.1%,21.5%,20.9%,-2.5%,26.9%
N#Cc1cccc(O)c1,-3.45%,-10.7%,-2.45%,20.1%,13.7%,12%
Cc1ccc2oc(=O)cc(CC(=O)O)c2c1,-6%,-8.3%,-10.4%,12.1%,-10.7%,-7.9%
C/C=C/C#CC#C/C=C/C=C/CC,10.1%,0.7%,-1.35%,8.6%,16.6%,-2.05%
CCOC(=O)C(Cc1ccc([N+](=O)[O-])cc1)(Cc1ccc([N+](=O)[O-])cc1)C(=O)OCC,-8.9%,-0.75%,-15.3%,-8.95%,-25.6%,-17.2%
CC(C)(C)c1cc2c(OP(c3ccccc3)c3ccccc3)c(c1)Cc1cc(C(C)(C)C)cc(c1OP(c1ccccc1)c1ccccc1)Cc1cc(C(C)(C)C)cc(c1OP(c1ccccc1)c1ccccc1)Cc1cc(C(C)(C)C)cc(c1OP(c1ccccc1)c1ccccc1)C2,-11.8%,-25.9%,-38.5%,-5.15%,-18.7%,-14.2%
C#CC(C)(O)CC(C)C (configuration not stated),1.9%,-1.2%,-8.6%,-73.7%,6.65%,-71.7%
CCOC(=O)C(C#N)CCC(C)=O (configuration not stated),-12.3%,-11.1%,17.4%,-24.4%,-7.8%,-28.6%
CC1Oc2ccc3ccccc3c2C(C)N1C (configuration not stated),-0.55%,1.9%,-6.45%,-4.85%,1.3%,16.9%
CC(=O)Nc1ccc(NC(=O)Nc2cc(Cl)ccc2C)cc1,14.3%,5.05%,0.7%,13.1%,17.8%,5.1%
CCOC(=O)c1cc2c([N+](=O)[O-])cccc2[nH]1,18.4%,-5.9%,-2.2%,-35.5%,6.45%,13.7%
CCOC1(c2ccccc2)OC(=O)c2ccccc21 (configuration not stated),18.9%,3.15%,9.8%,16.7%,2.4%,11.7%
OCc1ccc(O)c(CO)n1,-8.85%,-26.3%,-3.35%,5.4%,-20.6%,7.55%
C[n+]1ccc(/C=C/c2ccc(O)c3ncccc23)c2cccc(O)c21,38.5%,41.8%,37.9%,7.75%,5.4%,44.9%
CC(=O)Nc1cccc(/C=C/C=C/c2cccc([N+](=O)[O-])c2)c1,89.3% (active),91.2% (active),93.5% (active),81.1% (active),91.3% (active),91.2% (active)
C/C(=C\C(N)=O)C(C)(C)C,4.15%,-2.25%,9.35%,10.3%,21.9%,-41.1%
O=C(c1cccc(C(=O)N2CCCC2)n1)N1CCCC1,-11.4%,-13.2%,-1.7%,-25.6%,-15.5%,-18.8%
Cc1nc(C(=O)O)ccc1O,3.05%,16%,-1.05%,-3.2%,0.45%,4%

Compound,growth inhibition [1],growth inhibition [2],growth inhibition [3],growth inhibition [4],growth inhibition [5],growth inhibition [6]
Cn1c(N)c(/C=C/C(=O)Oc2ccccc2)c(=O)n(C)c1=O,49.7%,18.4%,16.5%,16.8%,-8.8%,-43.1%
CC1(C)OC(=O)C(=CN(C2CCCCC2)C2CCCCC2)C(=O)O1,-6.45%,-6.6%,7%,-21.2%,-33.6%,-13.3%
Nc1nc2nc(-c3ccccc3)[nH]c2c(=O)[nH]1,-3.7%,6.75%,-0.15%,-52.2%,-15.1%,-12.4%
CC(C)=C1C(=O)C[C@]2(C)C[C@H]3/C(=C(/C)CCC12)CC[C@@]3(C)O (some centres not stated),46.5%,-1.25%,2%,28.6%,-6.05%,-8.4%
O=C(c1ccccc1)c1cccc2cccc(C(=O)c3ccccc3)c12,3.2%,11.7%,-7.7%,6%,6.45%,-27.6%
COC(=O)c1ccc(NCC2=CC(=O)c3ccccc3C2=O)cc1,46.9%,38%,59%,48.4%,54%,88% (active)
O=[N+]([O-])c1ccccc1S(=O)(=O)c1cc(Cl)cc2c1NCCC2,16.8%,0.15%,26.8%,9.15%,38.8%,30.9%
O=C(CCN1C(=O)CC1c1ccco1)N1CCOCC1 (configuration not stated),-1.55%,-36.1%,-10.5%,13.1%,-18.2%,13.3%
CCOC(=O)/C(O)=C\c1cc(Br)c(OC)cc1[N+](=O)[O-],54.6%,49.7%,58.4%,9.6%,30.8%,64%
COc1ccc(C2OCC(C)O2)cc1OC (configuration not stated),-13.4%,16.1%,-8.2%,-31.4%,-31.4%,-7.3%
CN1C2CCC1CC(OC(c1ccccc1)c1ccccc1)C2 (configuration not stated),11.1%,4.05%,-15.4%,0.25%,2.7%,5.1%
O=C(N/N=C1\C(=O)N(c2nccs2)C(=O)C(=O)C1c1nc2ccccc2s1)c1ccccc1O (configuration not stated),23.1%,16.9%,20.4%,30.1%,4.5%,34.1%
CCOc1nc(-c2ccccc2)cc(-c2ccc(N3CCOCC3)cc2)c1C#N,19%,9.55%,-7.4%,-11.6%,-4.5%,27.5%
O=S(=O)(O)C(Nc1ccc(Cl)cc1)c1ccccc1 (configuration not stated),0.15%,6.2%,4.6%,12.5%,11.2%,10.3%
CCOC(=O)C(C)F (configuration not stated),6.1%,-26.1%,1.55%,-1.15%,-8.45%,3.75%
Cc1ccc(NC(=O)CCC(=O)O)cc1Cl,-19.9%,-15.9%,-4.25%,-27.2%,-10.9%,-16.2%
CC(=O)Nc1c(C)n(C)n(-c2ccccc2)c1=O,-2.45%,-12.7%,23.4%,31.1%,17.6%,13.6%
CC1ON2CCCC2[C@H]1C(=O)N1C2CC3CCC2(CS1(=O)=O)C3(C)C (some centres not stated),-4.35%,2.9%,-28.6%,-0.35%,19.4%,-36.7%
Cc1cc2c(c(C(=O)NCCC(=O)O)c1)Oc1c(cc(C)cc1C(=O)NCCC(=O)O)S2,-26.9%,-13.6%,-8.2%,3.95%,-44.1%,-2.65%
COc1cc([N+](=O)[O-])c2[nH]c(=O)ccc2c1,-11.7%,19.7%,-4.5%,-7.2%,-2.05%,3.45%
O=C([O][Sb]([O]C(=O)C(Br)Br)([c]1ccccc1)([c]1ccccc1)[c]1ccccc1)C(Br)Br,15.7%,5%,20.6%,-14.2%,-0.1%,36.6%
